In all, about 69,000 compounds went through this assay and about 8,600 (12%) showed an effect of 50% or more. The entries come from a sample that favours strong results as a whole.
Tested on: Plasmodium berghei
Experiment: Screen against P. berghei liver stage (PbLuc), transformed with Luciferase, at 10uM
Assay type: functional, HepG2
Conditions: tested at 10 uM

SMILES	INHIBITION [%]
Cc1cc(NC(=O)NCC(O)COc2ccccc2)n(C)n1 (stereo unspecified)	25.365
O=C1CSC(c2ccsc2)c2c(n(C3CCOCC3)[nH]c2=O)N1 (stereo unspecified)	67.1
CCn1ccnc1CN1CCN(CCc2ccncc2)CC1C (stereo unspecified)	24.7
CC1=Nc2c(c(=O)[nH]n2C2CCOCC2)C(c2cccc(O)c2)S1 (stereo unspecified)	0.29
Cc1cccc(OCC(O)CN2CCC(c3ccn[nH]3)CC2)c1 (stereo unspecified)	42
OCC1CCCN(Cc2c(C3CCCC3)[nH]c3ncccc23)C1 (stereo unspecified)	69.3
CC(C)CCNC(=O)c1ccc2c(=O)n(-c3ccccc3)cnc2c1	1.8
Cc1nc(CN2CC[C@H](OCC3CC3)[C@@H]2Cc2cccnc2)cs1	-3.33
Cc1cnc(N2CCC3(CC2)CN(c2ccsc2)C(=O)CO3)nc1	53.9
O=C(NCCN1CCCCCC1=O)Nc1cccnc1-n1cccn1	-15.4
Cn1nc(CN2CCCC2)c2c1CN(c1cnccn1)CC2	54.8
CSCC(=O)N[C@H]1CC[C@H](Nc2nccc(-c3cccnc3)n2)C1	49.7
COc1ncnc2c1CCN(Cc1nccs1)CC2	-20.1
COC(=O)CC(c1cccc(OC(F)F)c1)c1oc(C)cc(=O)c1O (stereo unspecified)	21.5
CCC(O)CN1CCN(C(=O)CCSC)CC1 (stereo unspecified)	68.2
c1cnn(Cc2nnc3n2CCCN(Cc2ccsc2)C3)c1	32.4
CC(=O)c1cc(CC(=O)NCc2ccc(CN(C)C)cc2)cs1	50.1
OC1CCCN(Cc2ccnc(-c3cccnc3)n2)C1 (stereo unspecified)	19.6
CCN(CC)Cc1nc2c(o1)CN(C(=O)c1ccncc1F)C2	3.17
CC(Cc1cccnc1)Nc1ncnc2cccc(F)c12 (stereo unspecified)	-3.43
CNC(=O)[C@@H]1C[C@@H](N)CN1C1CCN(c2ccccc2F)CC1	61
CCC(CC)(CNC(=O)OC(C)(C)C)NC(=O)C1CCCO1 (stereo unspecified)	56.6
Cc1ccc2cc(C(=O)N3CCS(=O)(=O)CC3)[nH]c2c1	53.6
CCn1cnnc1CNC(=O)N1CCOC(c2ccc(Cl)cc2)C1 (stereo unspecified)	27.5
Cc1nc(NC(=O)CCc2c(C)nc3cc(O)nn3c2C)sc1C	-14.7
O=C1CC(c2ccc(O)cc2)c2c(n3ccsc3nc2=O)N1 (stereo unspecified)	2.66

SMILES	INHIBITION [%]
Fc1cnc(N2CC[C@@H]3CN(Cc4ccncc4)CCO[C@@H]3C2)nc1	8.85
CC(=O)N[C@@H]1CN(C2CCN(c3ccccc3F)CC2)C[C@H]1C(C)C	14.8
Cc1ccoc1C(=O)N1CC[C@@]2(C[C@H](NS(C)(=O)=O)CCO2)C1	18.5
O=c1cc(Cn2cncn2)nc2n1CCCN(Cc1ccoc1)C2	20.5
CC(C)Oc1cccc(F)c1C(C(=O)O)N1CCCC1 (stereo unspecified)	-41.4
O=C(CCN1CCCC(CO)(CC2CC2)C1)NCc1cccc(Cl)c1 (stereo unspecified)	4.66
CN1CC2(CCN(C(=O)c3cccc(-n4cccn4)c3)CC2)OC1=O	12
CCOC(=O)[C@@H]1[C@@H](c2ccccc2)CN2CCNC[C@H]12	50.2
CNC(=O)c1cccnc1NCc1ccc(Cn2cccn2)cc1	21.9
Cc1ccsc1C(=O)N1CCN(Cc2cscn2)CC1	-6.14
Cc1noc(C)c1C(=O)N1Cc2ncn(C)c2C(COCC2CC2)C1 (stereo unspecified)	58.4
Cc1ccc(CN2CCc3ncc(CNS(C)(=O)=O)n3CC2)o1	35.1
Cc1ccc(Sc2ccc(CN3CCC4(CCCNC4=O)C3)o2)cc1 (stereo unspecified)	90.8
CCCN1CCCC2(CCN(c3nc(C)nc4ccsc34)C2)C1=O (stereo unspecified)	76.5
O=S(=O)(Cc1ccccc1F)NC(CO)c1ccco1 (stereo unspecified)	45.1
COCCn1cc(NC(=O)NC(C)Cc2c(F)cccc2F)cn1 (stereo unspecified)	15.3
COCC(=O)N1CCC2(CCC2NS(=O)(=O)c2ccccc2)CC1 (stereo unspecified)	64.5
CC(=O)NCC1CCN(C(=O)CCOc2ccc(C(C)C)cc2)CC1	-39.35
CCn1cc2c(n1)CN(S(=O)(=O)c1cn(C)cn1)CC2COC (stereo unspecified)	-18.5
COc1ccc(CCNC(=O)c2ccc(=O)n(C)c2)c(Cl)c1	1.74
COc1cccc(-c2n[nH]cc2CNC2CCN(C(C)C)CC2)c1	-59.5
CC(C)NC(=O)C1(Cc2ccccc2-c2cccs2)CCNC1 (stereo unspecified)	41.2
Cc1cnn(CCCNC(=O)NCCC(=O)Nc2ccccc2)c1	22.6
CN(Cc1ccccn1)C(=O)[C@H]1CO[C@H]2CCN(CC3CC3)C[C@H]2C1	11.3
CC1CCN(Cc2c(C(C)C)[nH]c3ncccc23)CC1	8.12
CN(C)CC1CN(Cc2ccsc2)Cc2nccn2C1 (stereo unspecified)	31.8

SMILES	INHIBITION [%]
COc1ccc(Cl)cc1NCc1nc2[nH]c(C)c(C)c(=O)n2n1	16
CCn1ccc(NC(=O)CCc2c(C)nn(C)c2C)n1	38.7
CN(CC(=O)N1CCC(OCc2cccnc2)CC1)c1ccccc1	5.91
CC1CCc2nc(NS(=O)(=O)c3cnn(C)c3)sc2C1 (stereo unspecified)	33.4
O=C(CC1CCN(CCc2ccccc2)CC1)NC1CCOCC1	25.8
Cc1cccc(Nc2cc(C)nc(C3CCCCN3CC(N)=O)n2)n1 (stereo unspecified)	18.9
COCCN(CCOC)c1ncc(C#N)cc1Cl	-2.39
Cc1cnn(CC2CCCN2C(=O)CCc2c(C)noc2Cl)c1 (stereo unspecified)	0
Cc1csc(N2CCCN(C(=O)C(C)n3cncn3)CC2)n1 (stereo unspecified)	17.4
CCn1cncc1CNc1ccc(-c2nc(CC(C)C)no2)cn1	52
CC(C)N1CCC2(C=C(C(=O)NC3CC3)c3ccccc32)CC1	-24.5
Cc1nn(C)c2nc3c(c(C(=O)/N=c4\[nH]nc(C(C)C)s4)c12)CCC3	7.83
CCN1CCN(C(C)CNC(=O)Nc2nc3ccccc3s2)CC1 (stereo unspecified)	59.4
Cc1c(CS(C)(=O)=O)cccc1NC(=O)CC1CCCC1	-15.9
O=C(COCC(=O)N(c1ccccc1)c1ccccc1)N1CCOCC1	13.3
Cc1cccc(C(=O)N2CCC3(CCN(c4cnn(C)c4)C3=O)C2)n1 (stereo unspecified)	24.9
O=C(c1cc[nH]n1)N1CCCC1c1cnccn1 (stereo unspecified)	31.6
CCn1cc2c(n1)CN(Cc1nccs1)CC2COCC1CC1 (stereo unspecified)	71.1
O=C(COc1coc(CN2CCCCC2)cc1=O)c1ccc(Cl)cc1	38.3
COCCCNC(=O)c1c(-n2cnnn2)sc2c1CCC2	30.8
COCCOc1cccc(C(=O)N2CCCC(n3ccnc3)C2)c1 (stereo unspecified)	33.7
CC(Cc1cccc(Cl)c1)NC(=O)Nc1cnn(CC(N)=O)c1 (stereo unspecified)	-11.4
O=C(c1cccc2cccnc12)N1CCCC(n2ccnc2)C1 (stereo unspecified)	17.02
O=C(NCCc1cccnc1)Nc1cc(C(F)(F)F)c[nH]c1=O	-12.6
COc1ccc(CCN2CCCC(CN(C)Cc3[nH]cnc3C)C2)cc1 (stereo unspecified)	16.3
CNC(=O)NC(=O)CN(Cc1ccc(C#N)cc1)Cc1cccc(F)c1	-0.85

SMILES	INHIBITION [%]
O=C(C[C@@H]1COC[C@H]2CN(Cc3ccccn3)C[C@@H]12)N1CCOCC1	33
CS(=O)(=O)N[C@@H]1CCN(Cc2cccnc2)[C@H]1Cc1cccnc1	45.1
COc1ccc(NC(=O)CCn2nc(-c3cccs3)oc2=O)cc1OC	-22.9
CN(C)CCOCC1CN(Cc2ccsc2)Cc2nnn(C)c21 (stereo unspecified)	38.2
CS(=O)(=O)N1CC[C@@H]2[C@@H](CCC(=O)N2CCC2=CCCCC2)C1	19.4
COc1ccc2nnc(CCCC(=O)Nc3nc4c(s3)CCC4)n2n1	38.4
CC(C)c1cc(NCC2(CO)CCC2)ncn1	66.7
CCc1noc(-c2cccc(OCC(=O)NC(C)C)c2)n1	48.7
Cc1nccn1-c1ccc(CNS(=O)(=O)N2CCCCC2C)cn1 (stereo unspecified)	43.9
CCc1cc(CN2CCCCC2c2ccc(F)cc2)on1 (stereo unspecified)	65.7
CC(C)C(=O)NS(=O)(=O)c1ccc2c(c1)N(C)CCC2	39.2
O=C(CC1CCCC1)N1CCC(c2nnc(-c3ccccn3)o2)CC1	-18.1
CCC(=O)c1ccccc1NN1c2ccccc2C(=O)C1(C)OC (stereo unspecified)	17.6
Cc1occc1C(=O)N1CCOCC2(CCN(C3CCOCC3)C2)C1 (stereo unspecified)	43.9
CCN1N=C(C(=O)N2CCCC(c3noc(C)n3)C2)CCC1=O (stereo unspecified)	34.1
COc1ccc(-c2cnc(N)nc2C2CCCNC2)cc1 (stereo unspecified)	23.9
CC(C)N(C)Cc1nnc2n1CCN(CC1CC1)CC2	20.1
CC1CN(CC(=O)N2CCCC2)CCN1c1ccc2nncn2n1 (stereo unspecified)	7.67
Cc1ccc(S(=O)(=O)NC(=O)CCOCC(C)C)s1	55.9
O=C(NC1COC2(CCN(CC3CCC3)CC2)C1)c1ccccn1 (stereo unspecified)	-7.59
COc1ccc2[nH]cc(C3CCN(CCC(N)=O)CC3)c2c1	36.6
CN(C)c1nccc(N(C)Cc2nc3ccccc3n2C)n1	55.5
COc1ccccc1C1(CNCc2ccc(C#N)cc2)CCOCC1	29.6

Source: ChEMBL document CHEMBL4513216, “Probing the Open Global Health Chemical Diversity Library for Multistage-Active Starting Points for Next-Generation Antimalarials” (ACS Infect Dis, 2020)
